Hit rate of the full screen: of about 310,000 compounds, about 14,000 (4.5%) showed an effect of 50% or more. Effects have a minus sign here. The sample holds strong results, similar compounds and a random draw of the others, so the mix is not that of the screen.
These compounds were tested against human ether-à-go-go-related gene (hERG) potassium channel (human, UniProt Q12809) (assay: primary screen, population patch clamp on CHO cells stably expressing hERG; higher = less effect of the substance).
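Further: peak tail current of the secondary pulse compared with the same well before compound.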

Chain of human ether-à-go-go-related gene (hERG) potassium channel (Q12809 whole entry, looked up): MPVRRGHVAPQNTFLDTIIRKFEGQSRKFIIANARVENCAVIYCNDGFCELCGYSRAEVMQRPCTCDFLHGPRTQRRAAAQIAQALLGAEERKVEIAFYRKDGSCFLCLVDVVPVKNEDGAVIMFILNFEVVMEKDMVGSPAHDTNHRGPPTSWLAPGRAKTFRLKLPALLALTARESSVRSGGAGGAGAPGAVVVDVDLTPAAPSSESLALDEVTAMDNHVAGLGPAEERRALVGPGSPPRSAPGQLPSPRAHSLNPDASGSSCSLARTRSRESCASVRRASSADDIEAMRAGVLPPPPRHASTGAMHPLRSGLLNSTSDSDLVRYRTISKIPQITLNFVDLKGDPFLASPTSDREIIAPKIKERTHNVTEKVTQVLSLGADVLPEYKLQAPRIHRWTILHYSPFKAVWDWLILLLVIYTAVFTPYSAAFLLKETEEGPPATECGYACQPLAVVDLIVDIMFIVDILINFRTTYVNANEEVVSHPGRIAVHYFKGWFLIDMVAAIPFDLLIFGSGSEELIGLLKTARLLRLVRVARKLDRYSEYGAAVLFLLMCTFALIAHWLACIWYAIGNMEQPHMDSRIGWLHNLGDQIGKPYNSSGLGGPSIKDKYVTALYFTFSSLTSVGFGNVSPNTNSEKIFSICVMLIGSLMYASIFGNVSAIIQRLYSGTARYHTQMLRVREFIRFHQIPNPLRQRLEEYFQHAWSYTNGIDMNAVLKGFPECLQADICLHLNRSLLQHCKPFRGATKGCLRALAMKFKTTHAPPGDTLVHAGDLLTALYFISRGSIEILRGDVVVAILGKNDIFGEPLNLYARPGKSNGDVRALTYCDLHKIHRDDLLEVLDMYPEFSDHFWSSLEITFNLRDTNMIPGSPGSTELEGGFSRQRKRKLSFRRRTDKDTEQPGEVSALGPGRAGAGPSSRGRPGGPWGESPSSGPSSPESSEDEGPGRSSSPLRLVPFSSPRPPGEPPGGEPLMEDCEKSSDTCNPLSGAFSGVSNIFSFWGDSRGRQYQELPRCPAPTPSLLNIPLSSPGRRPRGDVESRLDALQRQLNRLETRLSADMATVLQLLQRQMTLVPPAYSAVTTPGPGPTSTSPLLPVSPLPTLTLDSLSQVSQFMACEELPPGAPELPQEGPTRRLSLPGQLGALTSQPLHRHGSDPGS

SMILES	hERG current change (%, negative = inhibition) at 10uM [%]
Cc1ccccc1OCC(=O)NNC(=O)CN1C(=O)c2ccccc2C1=O	-9.07
C/C(=N\NC(=O)c1cc(-c2ccccc2C)nc2ccccc12)c1cccnc1	-10.3
CC12CCC(C(=O)N3CCN(c4ncccn4)CC3)(c3nc4ccccc4nc31)C2(C)C (stereo not shown)	-20.2
O=C(/C=C/c1ccccc1)Nc1nnc(SCC(=O)c2ccc3ccccc3c2)s1	4.75
O=C(Cn1nc(-c2ccc(Cl)cc2)ccc1=O)NCCCN1CCN(Cc2ccccc2)CC1	-64.2
CC1CC(C)CN(CCC(=O)Nc2ccc(Br)cc2)C1.Cl (stereo not shown)	-53.5
CCN1C(=O)N[C@@H](c2cccc(C(F)(F)F)c2)[C@@H](C(=O)OC)[C@H]1C	-19
O=C(NCCCN1CCOCC1)c1ccc(N2CCCC2)c([N+](=O)[O-])c1	-16.8
Cc1onc(-c2c(Cl)cccc2Cl)c1NC(=O)NNc1ccccn1	-11.7
CCCC(C)(C)NC(=O)CCCCC(=O)NC(C)(C)CCC	-9.49
COCCCN(C(=O)CCOc1ccc(C(C)(C)C)cc1)c1c(N)n(Cc2ccccc2)c(=O)[nH]c1=O	-62.2
Cc1csc(N2CCCC2c2nc3cc(C(F)(F)F)ccc3n2CCOCCO)n1 (stereo not shown)	-69.1
CCc1ccccc1NC(=O)CN1CCN(C(=O)CN2C(=O)NC3(CCCC3)C2=O)CC1	7.54
Cc1sc2ncnc(N3CCC(C(=O)Nc4ccc(C#N)c(Cl)c4)CC3)c2c1C	-7.2
Cc1nc2c(-c3ccc(F)cc3)c(C)nn2c(C)c1CCC(=O)N1CCN(c2ccccn2)CC1	-69.5
COc1ccc(OC)c(NS(=O)(=O)c2ccc3c(c2)n(C)c(=O)n3C)c1	-5.85
COc1ccc(NC(=O)CN(c2ccc([N+](=O)[O-])cc2)S(=O)(=O)c2ccccc2)cc1	-10.3
O=C(Cn1nc(-c2ccc(N3CCOCC3)c([N+](=O)[O-])c2)c2ccccc2c1=O)N1CCCCC1	-68.2
CCC1C(=O)N=C(SCC(=O)Nc2cccc3ccccc23)NC1=O (stereo not shown)	-7.84
CC(=O)NCCC(=O)Nc1cc(S(=O)(=O)N2CCCCC2)ccc1Oc1cccc(C)c1	-68
CCOc1ccccc1-n1c(=O)c2ccccc2c2ccccc2c1=O	-6.99
Cc1ccc2nsnc2c1S(=O)(=O)Nc1ccccc1C(=O)O	-7.06
CN(c1ccc(C(=O)N2CCCCC2)cc1)S(C)(=O)=O	10.6
Cc1ccn2c(=O)c(NC(=O)COc3ccccc3)c(C)nc2c1	-56.9
CCN(CC)C(=O)OCc1c(-c2ccccc2)ncc2ccccc12	-25.5
CCN1CCN(c2ccc(NC(=O)C(C)C)cc2Cl)CC1	-20
O=C(Cc1ccccc1)N/N=C/c1ccc(-c2ccc([N+](=O)[O-])cc2)o1	4.21
CC1CC1C(=O)OCC(=O)Nc1cccc(S(=O)(=O)NC2=NCCCCC2)c1 (stereo not shown)	-7.64

SMILES	hERG current change (%, negative = inhibition) at 10uM [%]
O=C(COc1ccc(-c2nnco2)cc1)Nc1c(F)cccc1F	0.851
Nc1ccc(N=Nc2ccccc2)c2cccnc12	17.2
CC(=O)Nc1c(NCC(C)C)c2ccccc2oc1=O	16.7
NS(=O)(=O)c1cc(C(=O)O)c(NCc2ccco2)cc1Cl	14.7
O=C(CCN1CCN(c2ccccc2)CC1)Nc1ccccc1	-22.9
Cc1ccccc1C(=O)O/N=C1\CCS(=O)(=O)c2sccc21	8.17
CCc1nc(C)c(C#N)c2cc(OC)c(OC)cc12	1.21
COc1cccc2sc(=NC(=O)CS(=O)(=O)c3ccc(Cl)cc3)n(C)c12	-60.8
Cc1ccc(OCC(=O)N2CCN(c3ccc([N+](=O)[O-])c(N4CCOCC4)c3)CC2)cc1	-71.4
O=C(/C=C/c1ccco1)NCC1COc2ccccc2O1 (stereo not shown)	-0.808
O=[N+]([O-])c1ccc(Oc2cccc3cccnc23)c(Cl)c1	-15.4
O=C(NC1CCCCC1)NC1C2CC3CC(C2)CC1C3 (stereo not shown)	-6.14
CC(C)C(CCNC(=O)CC(Cc1ccccc1)c1ccco1)c1ccco1 (stereo not shown)	-20
COc1ccccc1C(=O)NC(CCSC)C(=O)N1CCC(Cc2ccccc2)CC1 (stereo not shown)	-23.1
CCc1noc(C)c1C(=O)NNC(=O)c1ccccc1F	21
Cc1ccc(S(=O)(=O)N2CCN(S(=O)(=O)N3CCOCC3)CC2)cc1	13.4
OCCN1CCN(c2ncnc3c2c(-c2ccccc2)cn3-c2ccc(F)cc2)CC1	-74.3
Cc1ccc(N)c(N)c1	6.61
COCC(=O)N1CCC(Oc2ccc(C(=O)NC3Cc4ccccc4C3)cc2)CC1	-3.57
COc1ccc(C(=O)NC2CCCCC2)cc1S(=O)(=O)N1CCOCC1	-14.8
CCOC(=O)C1(CCc2ccccc2)CCN(Cc2ccn[nH]2)CC1	-72.5
O=C(CSc1nnc(COc2ccccc2Cl)o1)NC(=O)NCc1ccco1	-8.18
CCOC(=O)N1CCC(NC(=O)CC(NS(=O)(=O)c2ccc(C)cc2)c2ccco2)CC1 (stereo not shown)	-7.75
COc1ccc2oc(=O)cc(CN3CCOCC3)c2c1	18.3
O=S(=O)(c1ccc(OCC(O)CN2CCN(c3ccc(F)cc3)CC2)cc1)N1CCOCC1 (stereo not shown)	-18.2
CCn1c(SC(C)C(=O)N2CCOCC2)nc2sc(C)c(C)c2c1=O (stereo not shown)	3.37
O=C(C1CCCN1S(=O)(=O)c1cccc2cccnc12)N1CCc2ccccc21 (stereo not shown)	-31.7
